# From PubChem BioAssay (EPA / NIEHS)
# A structure can be active in one record and inactive in another. Active and inactive are the calls of the source. How the source made its calls: active means hit-call score of the fitted dose curve at least 0.9, where 1 is the maximum; inactive means score below 0.9.
# Key:
# Details in all cases: primary human HUVEC with PBMC; actives raise or lower the signal
# [1] = read-out: Macrophage colony-stimulating factor (MCSF), CSF1 (gene 1435); assay: BSK_LPS_MCSF: BioMAP Diversity Plus: LPS Assay for Macrophage colony-stimulating factor (MCSF) Biomarker Activity (AID 2283083)
# Outline: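 HUVEC–PBMC co-culture, M-CSF measured by ELISA 24 h after chemical dosing. Fitted in both directions relative to DMSO as negative control; overt cytotoxicity assessed by SRB total-protein staining in parallel cultures.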
# [2] = read-out: Tissue Factor, F3 (gene 2152); assay: BSK_LPS_TissueFactor: BioMAP Diversity Plus: LPS Assay for Tissue Factor Biomarker Activity (AID 2283084)
# Outline: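 Human umbilical vein endothelial cells co-cultured with PBMC were dosed with compound. Cell-surface CD142 was measured by ELISA 24 h later. Activity was fitted bidirectionally against DMSO, with SRB total-protein staining in parallel cultures for cytotoxicity.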
# [3] = read-out: Tumor necrosis factor (Homo sapiens) (UniProt P01375); assay: BSK_LPS_TNFa: BioMAP Diversity Plus: LPS Assay for Tumour Necrosis Factor alpha (TNFa) Biomarker Activity (AID 2283085)
# Outline: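 Human umbilical vein endothelial cells co-cultured with PBMC and stimulated with LPS. TNFa was measured by ELISA 24 h after chemical dosing, fitted bidirectionally relative to DMSO.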
# [4] = read-out: Vascular cell adhesion molecule 1 (VCAM1), VCAM1 (gene 7412); assay: BSK_LPS_VCAM1: BioMAP Diversity Plus: LPS Assay for Vascular cell adhesion molecule 1 (VCAM1) Biomarker Activity (AID 2283086)
# Outline: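 Human umbilical vein endothelial cells co-cultured with PBMC and stimulated with LPS; VCAM-1 measured by ELISA 24 h after dosing. Bidirectional curve fitting against DMSO baseline; cytotoxicity tracked in parallel by SRB total-protein staining.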
# CD38, CD38 (gene 952) = assay: BSK_SAg_CD38: BioMAP Diversity Plus: SAg Assay for CD38 Biomarker Activity (AID 2283087)
# Outline: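 Human HUVEC plus PBMC co-culture stimulated with superantigen; CD38 measured by ELISA 24 h after chemical dosing. Fluorescence read-out, bidirectional fit against DMSO; cytotoxicity tracked in parallel by SRB and Alamar Blue.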
# CD40, CD40 (gene 958) = assay: BSK_SAg_CD40: BioMAP Diversity Plus: SAg Assay for CD40 Biomarker Activity (AID 2283088)
# Outline: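 HUVEC plus PBMC co-culture, superantigen-activated, with CD40 read by ELISA 24 h after dosing. Curves fitted in both directions against DMSO. Overt cytotoxicity checked by parallel SRB total-protein staining.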
# CD69, CD69 (gene 969) = assay: BSK_SAg_CD69: BioMAP Diversity Plus: SAg Assay for CD69 Biomarker Activity (AID 2283089);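 on AC50: cell surface CD69 protein quantified by ELISA with fluorescence detection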
# Outline: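 Endothelial/PBMC co-culture; chemical added; 24 h incubation; CD69 ELISA with fluorescence detection; bidirectional fit vs DMSO.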
# [5] = read-out: Monocyte Chemoattractant Protein-1 (MCP1), CCL2 (gene 6347); assay: BSK_SAg_MCP1: BioMAP Diversity Plus: SAg Assay for Monocyte Chemoattractant Protein-1 (MCP1) Biomarker Activity (AID 2283090)
# Outline: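 MCP-1 levels in the endothelial–PBMC SAg co-culture were quantified by ELISA at 24 h post-dosing; both increases and decreases versus DMSO scored. Cytotoxicity monitored by SRB total protein in parallel cultures.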
# [6] = read-out: E-selectin (Homo sapiens) (UniProt P16581); assay: BSK_SAg_Eselectin: BioMAP Diversity Plus: SAg Assay for Eselectin Biomarker Activity (AID 2283091)
# Outline: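 Human umbilical vein endothelial cells co-cultured with peripheral blood mononuclear cells, SAg system. E-selectin is measured by ELISA 24 h after dosing and fitted bidirectionally against DMSO. Cytotoxicity is checked by SRB staining of parallel cultures.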
# [7] = BSK_LPS_PGE2: BioMAP Diversity Plus: LPS Assay for Prostaglandin E2 (PGE2) Biomarker Activity (AID 2283082);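 on AC50: secreted prostaglandin E2 measured by ELISA in LPS-stimulated co-culture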
# Outline: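 HUVEC plus human PBMC co-culture stimulated with LPS; secreted PGE2 quantified by ELISA 24 h after chemical dosing. Activity fitted bidirectionally against DMSO baseline; parallel SRB staining (0.1% SRB after 10% TCA fixation, 560 nm) flags overt cytotoxicity.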
# Chain of E-selectin (Homo sapiens) (P16581 whole entry, looked up): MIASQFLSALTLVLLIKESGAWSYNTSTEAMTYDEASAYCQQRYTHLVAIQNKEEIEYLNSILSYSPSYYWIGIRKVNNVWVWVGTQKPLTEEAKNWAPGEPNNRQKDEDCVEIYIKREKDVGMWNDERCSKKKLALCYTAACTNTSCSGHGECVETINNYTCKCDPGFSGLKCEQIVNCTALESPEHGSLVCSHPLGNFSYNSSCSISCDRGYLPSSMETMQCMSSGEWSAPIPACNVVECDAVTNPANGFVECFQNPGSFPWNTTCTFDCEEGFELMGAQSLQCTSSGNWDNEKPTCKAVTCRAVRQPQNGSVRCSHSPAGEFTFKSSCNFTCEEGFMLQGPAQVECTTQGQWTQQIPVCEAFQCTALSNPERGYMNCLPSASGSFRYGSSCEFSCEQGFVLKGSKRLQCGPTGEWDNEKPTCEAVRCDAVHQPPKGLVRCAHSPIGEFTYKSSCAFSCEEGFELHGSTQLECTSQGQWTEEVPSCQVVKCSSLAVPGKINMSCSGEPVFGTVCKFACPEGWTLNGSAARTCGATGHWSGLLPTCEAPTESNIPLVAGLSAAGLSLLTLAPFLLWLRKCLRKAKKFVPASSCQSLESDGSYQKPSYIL
# Chain of Tumor necrosis factor (Homo sapiens) (P01375 whole entry, looked up): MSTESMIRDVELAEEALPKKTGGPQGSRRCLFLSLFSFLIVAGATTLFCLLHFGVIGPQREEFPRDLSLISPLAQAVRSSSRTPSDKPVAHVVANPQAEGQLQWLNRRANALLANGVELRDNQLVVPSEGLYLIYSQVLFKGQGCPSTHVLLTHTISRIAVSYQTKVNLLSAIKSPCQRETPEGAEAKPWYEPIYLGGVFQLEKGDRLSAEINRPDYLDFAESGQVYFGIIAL
smiles,measurement,setting,value
CC1COc2ccccc2N1C(=O)C(Cl)Cl (configuration not stated),AC50,[1],8.01 µM (active)
same,outcome,[2],inactive
same,AC50,[3],4.9 µM (active)
same,AC50,[4],9.65 µM (active)
same,AC50,"CD38, CD38 (gene 952)",10.4 µM (active)
same,AC50,"CD40, CD40 (gene 958)",7.65 µM (active)
same,AC50,"CD69, CD69 (gene 969)",5.91 µM (active)
same,outcome,[5],inactive
same,AC50,[6],13.3 µM (active)
BrC1CCC(Br)C(Br)CCC(Br)C(Br)CCC1Br (configuration not stated),AC50,[7],3.87 µM (active)
same,AC50,[1],4.67 µM (active)
same,outcome,[2],inactive
same,outcome,[3],inactive
same,AC50,[4],4.54 µM (active)
same,AC50,"CD38, CD38 (gene 952)",4.57 µM (active)
same,AC50,"CD40, CD40 (gene 958)",4.59 µM (active)
same,outcome,"CD69, CD69 (gene 969)",inactive
same,outcome,[5],inactive
same,outcome,[6],inactive
O=C=NC1CCC(CC2CCC(N=C=O)CC2)CC1 (configuration not stated),outcome,[1],inactive
same,AC50,[2],3.97 µM (active)
same,AC50,[3],2.2 µM (active)
same,outcome,[4],inactive
same,outcome,"CD38, CD38 (gene 952)",inactive
same,outcome,"CD40, CD40 (gene 958)",inactive
same,outcome,"CD69, CD69 (gene 969)",inactive
same,outcome,[5],inactive
same,outcome,[6],inactive
C=CCOC(=O)CCC1CCCCC1,outcome,[1],inactive
same,AC50,[2],1.01 µM (active)
same,outcome,[2],inactive
same,outcome,[3],inactive
same,outcome,[4],inactive
same,outcome,"CD38, CD38 (gene 952)",inactive
same,outcome,"CD40, CD40 (gene 958)",inactive
same,outcome,"CD69, CD69 (gene 969)",inactive
same,outcome,[5],inactive
same,outcome,[6],inactive
O=C1OC2(c3cc(Br)c(O)c(Br)c3Oc3c2cc(Br)c(O)c3Br)c2c(Cl)c(Cl)c(Cl)c(Cl)c21,AC50,[7],3.33 µM (active)
same,AC50,[1],5.42 µM (active)
same,AC50,[2],8.77 µM (active)
same,outcome,[3],inactive
same,AC50,[4],5.55 µM (active)
same,AC50,"CD38, CD38 (gene 952)",5.04 µM (active)
same,AC50,"CD40, CD40 (gene 958)",6.57 µM (active)
same,AC50,"CD69, CD69 (gene 969)",6.39 µM (active)
same,AC50,[5],5.24 µM (active)
same,AC50,[6],6.53 µM (active)
Nc1cc([N+](=O)[O-])ccc1Cl,outcome,[1],inactive
same,outcome,[2],inactive
same,outcome,[3],inactive
same,outcome,[4],inactive
same,outcome,"CD38, CD38 (gene 952)",inactive
same,outcome,"CD40, CD40 (gene 958)",inactive
same,outcome,"CD69, CD69 (gene 969)",inactive
same,outcome,[5],inactive
same,outcome,[6],inactive
CCn1c2ccccc2c2cc(N)ccc21,AC50,[1],7.37 µM (active)
same,outcome,[2],inactive
same,outcome,[3],inactive
same,outcome,[4],inactive
same,AC50,"CD38, CD38 (gene 952)",4.91 µM (active)
same,AC50,"CD40, CD40 (gene 958)",6.33 µM (active)
same,AC50,"CD69, CD69 (gene 969)",4.02 µM (active)
same,AC50,[5],1.85 µM (active)
same,outcome,[6],inactive
C=C[Si](OCC)(OCC)OCC,outcome,[1],inactive
same,outcome,[2],inactive
same,outcome,[3],inactive
same,outcome,[4],inactive
same,outcome,"CD38, CD38 (gene 952)",inactive
same,outcome,"CD40, CD40 (gene 958)",inactive
same,outcome,"CD69, CD69 (gene 969)",inactive
same,outcome,[5],inactive
same,outcome,[6],inactive
CC(=O)OCCC(C)CC(C)(C)C (configuration not stated),outcome,[7],inactive
same,outcome,[1],inactive
same,outcome,[2],inactive
same,outcome,[3],inactive
same,outcome,[4],inactive
same,outcome,"CD38, CD38 (gene 952)",inactive
same,outcome,"CD40, CD40 (gene 958)",inactive
same,outcome,"CD69, CD69 (gene 969)",inactive
same,outcome,[5],inactive
same,outcome,[6],inactive
C#C[C@]1(O)CC[C@H]2[C@@H]3CCC4=Cc5oncc5C[C@]4(C)[C@H]3CC[C@@]21C,outcome,[1],inactive
same,outcome,[2],inactive
same,outcome,[3],inactive
same,outcome,[4],inactive
same,outcome,"CD38, CD38 (gene 952)",inactive
same,outcome,"CD40, CD40 (gene 958)",inactive
same,outcome,"CD69, CD69 (gene 969)",inactive
same,outcome,[5],inactive
same,outcome,[6],inactive
CCCCC/C=C/C=C/C=O,AC50,[1],33.2 µM (active)
same,AC50,[2],31.9 µM (active)
same,AC50,[3],30.8 µM (active)
same,AC50,[4],30 µM (active)
same,AC50,"CD38, CD38 (gene 952)",31.7 µM (active)
same,AC50,"CD40, CD40 (gene 958)",20 µM (active)
same,AC50,"CD69, CD69 (gene 969)",30 µM (active)
same,AC50,[5],31.2 µM (active)
same,AC50,[6],28.3 µM (active)
c1ccc2sc(SN(C3CCCCC3)C3CCCCC3)nc2c1,AC50,[7],13.1 µM (active)
same,AC50,[1],5.57 µM (active)
same,outcome,[2],inactive
same,AC50,[3],5.77 µM (active)
same,outcome,[4],inactive
same,AC50,"CD38, CD38 (gene 952)",7.65 µM (active)
same,AC50,"CD40, CD40 (gene 958)",7.96 µM (active)
same,AC50,"CD69, CD69 (gene 969)",5.79 µM (active)
same,outcome,[5],inactive
same,outcome,[6],inactive
CCCCCCCCCC=O,outcome,[1],inactive
same,outcome,[2],inactive
same,outcome,[3],inactive
same,outcome,[4],inactive
same,AC50,"CD38, CD38 (gene 952)",29.3 µM (active)
same,outcome,"CD40, CD40 (gene 958)",inactive
same,AC50,"CD69, CD69 (gene 969)",29.9 µM (active)
same,outcome,[5],inactive
same,AC50,[6],33.6 µM (active)
